Compound activity: PubChem BioAssay, National Center for Advancing Translational Sciences (NCATS)
The list is not random: actives were taken first. Their share in the collection is about 7.3%.
SMN2 splice up: increases expression of the SMN2 splice variant | AID 1458 | hit rate 2.8% among 210,000 | Potency, µM (titrated, usually from 46.1 µM), for inactives: at the top dose activity change, positive = activation, actives largely listed as activators | HEK293 SMN2-luciferase splicing reporter, luminescence, 30-36 h; further: % of control where 0% means no effect; nearly all actives have a fitted effect of over 55% in size
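HEK293 cells carry an SMN2 […]–luciferase reporter in which exon 7 inclusion puts luciferase in frame. Cells were plated 10-12 h before compound addition, then incubated 30-36 h at 37C. ONE-Glo luminescence was read; sodium butyrate at 4.5 mM final served as control.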
NPC1 promoter act: activators of NPC1 promoter | AID 485313 | Potency, µM (titrated, usually from 9.22 µM), without a hit: at the highest dose activation, usual class: activators | Huh7 NPC1 promoter luciferase reporter, 24 h | hit rate 2.4% among 320,000; further: % of control where 0% means no effect; nearly all actives have a fitted effect of over 60% in size
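Huh7 cells stably carrying NPC1 promoter–luciferase, plated in Opti-MEM with 10% FBS for 2 h, were exposed to compound in DMSO for 24 h at 37 °C; luciferase reagent was added for 10 min and luminescence read.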
KinaseGlo FLuc: counter-screen: inhibitors of Kinase-Glo firefly luciferase. AID 1379. Q27757. Kinase-Glo luciferase, ATP luminescence, 8 min. hit rate 0.28% among 200,000. Potency, µM (series often up to 38.3 µM), for inactives: top-dose activity change, negative = inhibition, actives largely listed as inhibitors; further: on the % scale 0 is the no-effect control and ±100 the full control effect; nearly all actives have a fitted effect of over 60% in size
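Light output from Kinase-Glo luciferase with luciferin and 10 uM ATP in 50 mM imidazole pH 7.2, KCl, MgCl2, Tween 20, BSA; compound pin-delivered, 8-min ambient incubation, then luminescence read.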
Rab9 promoter act: activators of Rab9 promoter | Huh7 Rab9 promoter-luciferase reporter, luminescence, 24 h | Potency, µM (doses to about 9.22 µM), without a hit: top-dose activation, negative = inhibition, most hits filed as activators | hit rate 2.8% among 320,000 | AID 485297; further: % of control where 0% means no effect; nearly all actives have a fitted effect of over 60% in size
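Cells were plated at 1500 per well in reduced-serum medium with 10% FBS and left 2 h. Compound in DMSO was then added for 24 h at 37 °C. Reporter signal was read by luminescence after 10 min with luciferase detection reagent.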
ELG1 genotox: inducers of genotoxicity in HEK293T ELG1-luciferase cells; HEK293T ELG1-luciferase reporter, luminescence, 16 h; Potency, µM (series often up to 46 µM), inactives show top-dose activity change, positive = activation, hits mostly activators; hit rate 1.3% among 330,000; further: % of control where 0% means no effect; nearly all actives have a fitted effect of over 60% in size
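Screening used a luciferase reporter fused to human ELG1 in HEK293T cells. Luminescence was read on a CCD plate imager after 16 hr exposure and 30 min ONE-Glo incubation.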
FLuc counter: firefly luciferase modulation, counter-screen for miR-21 project. Potency, µM (series often up to 57.5 µM), for inactives: at the top dose activity change, negative = inhibition, actives largely listed as inhibitors. purified FLuc, Km substrates, luminescence inhibition. hit rate 6.9% among 360,000. AID 588342. P08659;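 further: plate controls were vehicle for no effect and reference inhibitor for full effect; nearly all actives have a fitted effect of over 55% in size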
Target sequence (P08659 whole entry, looked up): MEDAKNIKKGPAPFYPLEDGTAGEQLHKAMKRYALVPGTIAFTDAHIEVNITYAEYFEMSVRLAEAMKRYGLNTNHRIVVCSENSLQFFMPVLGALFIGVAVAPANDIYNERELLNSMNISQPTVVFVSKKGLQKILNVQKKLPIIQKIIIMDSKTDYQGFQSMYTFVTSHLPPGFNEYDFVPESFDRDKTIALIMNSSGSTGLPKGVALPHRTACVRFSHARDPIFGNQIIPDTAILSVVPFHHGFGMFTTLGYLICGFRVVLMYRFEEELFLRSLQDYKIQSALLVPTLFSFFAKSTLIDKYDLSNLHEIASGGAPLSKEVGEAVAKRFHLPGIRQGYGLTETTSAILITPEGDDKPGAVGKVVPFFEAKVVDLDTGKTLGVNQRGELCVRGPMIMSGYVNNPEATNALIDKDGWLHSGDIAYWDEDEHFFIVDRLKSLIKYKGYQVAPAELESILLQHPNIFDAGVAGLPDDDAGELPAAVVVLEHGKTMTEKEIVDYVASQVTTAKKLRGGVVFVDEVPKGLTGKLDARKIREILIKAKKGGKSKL
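Biochemical qHTS of compounds, final roughly 60 µM downward over six points, against 10 nM purified firefly luciferase using Km concentrations of substrates (10 uM D-luciferin, 10 uM ATP) in Tris acetate pH 7.5 buffer; luminescence output.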
An asterisk follows results filed as active; ? = inconclusive; / = no result shown; [ ] = another dose, or the depositor's remark. The call rests on the fitted dose curve; in most records, active means well fitted curve in the direction sought with a large enough effect; inconclusive means small, poorly fitted or top-dose-only effect, or another doubt; inactive means no such curve, though single readings can be large; an effect the other way counts as inactive or inconclusive. Potency means the concentration at half of the fitted maximal effect.

SMILES	SMN2 splice up	NPC1 promoter act	KinaseGlo FLuc	Rab9 promoter act	ELG1 genotox	FLuc counter
Fc1ccc(-c2cnc(-c3cccs3)o2)cc1	17.1%	3.98µM*	-3.2%	3.55µM*	?	6.01µM*
Nn1c(SCC(=O)NC(=O)Nc2ccc3c(c2)OCCO3)nnc1C1CC1	?	21.5%	-3.4%	?	13.6%	19µM*
Cc1ccc(NC(=O)CSc2nc3c(oc4ccccc43)c(=O)n2-c2ccc(F)cc2)c(C)c1	-5.0%	/	/	/	/	-1.8%
Cc1sc2ncnc(NCC(c3ccccc3)N(C)C)c2c1C (centres undefined)	/	2.1%	/	-11.4%	-2.0%	-1.3%
COc1ccc(OCc2cc(C(=O)N(C)Cc3cnccn3)no2)c(Cl)c1	/	25.9%	/	?	?	?
COc1ccc(NC(=O)CN(C)C(=O)c2ccc(-c3cccc(C(F)(F)F)c3)o2)cc1	/	13.9%	/	8.8%	0.5%	?
CCCCC[C@H](O)/C=C/[C@H]1OC(O)C[C@H](O)[C@@H]1C/C=C\CCCC(=O)O (some centres undefined)	12.0%	/	3.0%	/	/	/
O=c1c2c(nc3cc(-c4ccccc4)[nH]n13)CCS2	?	3.98µM*	-17.5%	2.82µM*	?	9.53µM*
CCOc1ccc(-c2cccc(NC(=O)c3ccc(Br)o3)c2)nn1	/	1.7%	/	1.6%	-4.4%	?
COc1ccc(Nc2nc(C)c(-c3ccccc3)s2)cc1	?	?	0.1%	3.98µM*	?	7.57µM*
CCCN1CCCc2cc(CN(CCCN3CCOCC3)C(=O)Nc3ccc(CC)cc3)ccc21	/	/	/	/	/	-7.6%
COc1ccc(C(=O)CN2C(=O)c3ccccc3C2=O)c(OC)c1	/	23.6%	/	?	?	15.1µM*
O=C(NC1CCCCCCC1)c1ccccc1O	5.2%	3.98µM*	-0.6%	3.55µM*	16.0%	15.1µM*
CCOc1ccc2nc(N3CCC(C(=O)NC4CCCCC4)CC3)sc2c1	/	24.0%	/	15.1%	3.9%	?
CCc1ccc(/C=N/NC(=O)c2ccccn2)cc1	/	0.447µM*	/	0.126µM*	?	0.477µM*
CSc1nc2ccc(NC(=O)C3CCCO3)cc2s1 (centres undefined)	12.6µM*	3.55µM*	-0.1%	3.55µM*	10.3µM*	12µM*
CN(C)c1ccc(CNC(=O)C2CCN(c3nnc(-n4cccc4)s3)CC2)cc1	/	/	/	/	/	-0.2%
CN1CCN(/N=C/c2ccc(-c3ccccc3)cc2)CC1	?	3.55µM*	-5.5%	?	8.7%	19µM*
C[C@H](CCC(=O)O)[C@H]1CC[C@@H]2[C@@H]3CC[C@H]4C[C@@H](O)CC[C@@]4(C)[C@@H]3C[C@H](O)[C@@]21C	-4.2%[9.22 µM]	/	-2.9%[7.66 µM]	/	/	/
Cc1cc(C(=O)C(=O)Nc2nncs2)c(C)n1-c1ccc(Cl)cc1	/	/	/	/	/	-12.1%
COc1ccc2c(N)c(C(=O)NN)[nH]c2c1	/	-1.6%	/	-2.6%	-5.8%	16.9µM*
C=CC(=O)c1ccc(CCCCCC)cc1	/	-3.9%[46.1 µM]	/	-7.5%[46.1 µM]	/	/
Cc1ccc(C)c(NC(=O)c2cc3ccccn3n2)c1	12.6µM*	3.55µM*	-5.6%	2.24µM*	9.2µM*	10.7µM*
Cc1ccc(-c2nc3ncccc3o2)cc1N	/	3.98µM*	/	3.55µM*	?	15.1µM*
CC1CCN(c2oc(-c3cccc4ccccc34)nc2C#N)CC1	11.2µM*	?	-0.4%	?	?	?
SMILES	SMN2 splice up	NPC1 promoter act	KinaseGlo FLuc	Rab9 promoter act	ELG1 genotox	FLuc counter
CS(=O)(=O)c1ccc2nc(NC(=O)Cc3ccccc3)sc2c1	/	-1.0%	/	13.5%	2.8%	-5.7%
O=C(COc1ccc(Cl)cc1Cl)N/N=C/CCc1ccccc1	-13.5%	0.4%	-0.1%	10.3%	0.4%	1.5%
O=C(O)Cc1ccc(NC(=O)c2cccc(NC(=O)c3ccco3)c2)cc1	/	-2.7%	/	-1.7%	4.3%	16.9µM*
CC1(C(=O)OCc2cc(=O)n3cc(Br)ccc3n2)CC1(Cl)Cl (centres undefined)	?	3.16µM*	-2.1%	-27.2%	11.6µM*	13.5µM*
CCOc1ccc2nc(N3CCCC(C(=O)Nc4ccc(CC)cc4)C3)sc2c1 (centres undefined)	15.9%	/	/	/	/	?
Cc1ccn2c(NC3CCCC3)c(-c3ccsc3)nc2c1	-30.3%	1.5%	-0.8%	-7.2%	-6.3%	23.9µM*
COc1ccc(NC(=O)C2CCCO2)cc1Cl (centres undefined)	/	0.3%	14.2%	-1.9%	15.3%	-1.3%
O=C(CSc1oc(-c2ccc(F)cc2)nc1S(=O)(=O)c1ccc(Cl)cc1)c1ccccc1	-4.6%	/	/	/	/	2.0%
COc1cccc(OC)c1C(=O)NNC(=O)c1cccc(COc2ccc3c(c2)CCC3)c1	1.41µM*	0.447µM*	-2.0%	0.562µM*	0.366µM*	4.78µM*
COc1ccccc1N/C=C(\C#N)c1nc2ccccc2[nH]1	/	-15.9%	-8.7%	-28.5%	9.3%	3.38µM*
Cc1ccc(-c2nc3ccccc3nc2NN)cc1	/	5.7%	/	?	8.2µM*	1.35µM*
CCCCCOc1ccc(Cl)cc1CN1CCOCC1	-3.6%	20.6%	-0.4%	?	20.6µM*	15.1µM*
CCOc1ccc(NC(=O)c2cnn3c2NC(c2cccc(OC)c2)=CC3c2ccccc2)cc1 (centres undefined)	/	/	/	/	/	-3.1%
COc1ccc(-c2cn3c(n2)sc2cc(C(=O)NC4CCCc5ccccc54)ccc23)cc1 (centres undefined)	/	/	/	/	/	-1.1%
